Source: PubChem BioAssay (NCATS)
Results filed as inconclusive are left out. Where a call stands in place of a potency, no number is given. The source made the active and inactive calls. Calls follow the shape of the dose curve; as a rule, active = well fitted curve in the direction sought with a large enough effect; inconclusive = small, poorly fitted or top-dose-only effect, or another doubt; inactive = no such curve, though single readings can be large; an effect the other way counts as inactive or inconclusive.

Legend:
[1] = NS1 protein of Zika virus - qHTS assay to identify small molecule inhibitors in human HEK 293 cells (AID 1347053); also: nearly all actives have a fitted effect of over 55% in size; also: potency is read from the fitted curve at half-maximal effect
How it was run: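 Compound-treated (1 h pre-infection) HEK 293 cells infected with ZIKV MR766, MOI = 0.5; after 24 h at 37 C, NS1 read by TR-FRET; data normalized to uninfected and infected controls.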

[2] = qHTS of pediatric cancer cell lines to identify multiple opportunities for drug repurposing: Primary screen for TC32 cells (AID 1347089); also: nearly all actives have a fitted effect of over 60% in size; also: potency is read from the fitted curve at half-maximal effect
How it was run: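 TC32 cells, 500-1,000/well in growth medium, compound-treated 48 h at 37 °C; viability from CellTiter-Glo luminescence. Primary screen: MIPE 11-point (0.78 nM–46 µM final), NPC 8-point (0.59 nM–46 µM final); confirmatory at 11-point dilutions.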

[3] = qHTS of pediatric cancer cell lines to identify multiple opportunities for drug repurposing: Primary screen for DAOY cells (AID 1347090); also: nearly all actives have a fitted effect of over 55% in size; also: potency is read from the fitted curve at half-maximal effect
How it was run: (§1)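 Eight- or eleven-point concentration series, 48 h treatment at 37 degrees C in growth media; readout CellTiter-Glo luminescence. Potency and efficacy were taken from the concentration-response curves.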

[4] = qHTS of pediatric cancer cell lines to identify multiple opportunities for drug repurposing: Primary screen for SJ-GBM2 cells (AID 1347091); also: potency is read from the fitted curve at half-maximal effect
How it was run: as §1

[5] = qHTS of pediatric cancer cell lines to identify multiple opportunities for drug repurposing: Primary screen for A673 cells (AID 1347092); also: nearly all actives have a fitted effect of over 45% in size; also: potency is read from the fitted curve at half-maximal effect
How it was run: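 A673 cells (500-1,000 cells/well) were treated 48 hours at 37 degrees C with compounds at 11-point (0.78 nM to 46 µM) or 8-point (0.59 nM to 46 µM) dilutions. Viability read by CellTiter-Glo luminescence; concentration-response curves fitted.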

[6] = qHTS of pediatric cancer cell lines to identify multiple opportunities for drug repurposing: Primary screen for SK-N-MC cells (AID 1347093); also: potency is read from the fitted curve at half-maximal effect
How it was run: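 Metabolically active cells were quantified by ATP-dependent luminescence (CellTiter-Glo, 15 min at room temperature) following 48 h treatment. Cells had been plated at 500-1,000 per well and settled for 5 h beforehand.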

[7] = qHTS of pediatric cancer cell lines to identify multiple opportunities for drug repurposing: Primary screen for U-2 OS cells (AID 1347096); also: nearly all actives have a fitted effect of over 50% in size
How it was run: (§2)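 Cells (500-1,000/well) in growth media were settled 5 h at 37 degrees C, then given compounds for 48 h. Viability was read as CellTiter-Glo luminescence. Primary runs used MIPE at 11 points (0.78 nM-46 µM) and NPC at 8 points (0.59 nM-46 µM); follow-ups used 11 points.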

[8] = qHTS of pediatric cancer cell lines to identify multiple opportunities for drug repurposing: Primary screen for NB1643 cells (AID 1347099); also: nearly all actives have a fitted effect of over 50% in size; also: potency is read from the fitted curve at half-maximal effect
How it was run: (§3)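 CRCs from 8- or 11-point titrations (lowest final 0.59 nM NPC, 0.78 nM MIPE). Cell viability: CellTiter-Glo after 48 h incubation, 15 min room-temperature development, luminescence imaging.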

[9] = qHTS of pediatric cancer cell lines to identify multiple opportunities for drug repurposing: Primary screen for LAN-5 cells (AID 1347100); also: potency is read from the fitted curve at half-maximal effect
How it was run: as §2

[10] = qHTS of pediatric cancer cell lines to identify multiple opportunities for drug repurposing: Primary screen for OHS-50 cells (AID 1347103); also: nearly all actives have a fitted effect of over 40% in size; also: potency is read from the fitted curve at half-maximal effect
How it was run: (§4)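 Cells (500-1,000/well) rested 5 h, then received compounds for 48 h; metabolically active cells were measured by CellTiter-Glo luminescence. Final concentrations spanned up to 46 µM (MIPE, 11-point) or 0.59 nM-46 µM (NPC, 8-point) in primary screens, 11-point in follow-ups.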

[11] = qHTS of pediatric cancer cell lines to identify multiple opportunities for drug repurposing: Primary screen for RD cells (AID 1347104); also: nearly all actives have a fitted effect of over 55% in size; also: potency is read from the fitted curve at half-maximal effect
How it was run: as §3

[12] = qHTS of pediatric cancer cell lines to identify multiple opportunities for drug repurposing: Primary screen for MG 63 (6-TG R) cells (AID 1347105); also: nearly all actives have a fitted effect of over 50% in size; also: potency is read from the fitted curve at half-maximal effect
How it was run: as §3

[13] = qHTS of pediatric cancer cell lines to identify multiple opportunities for drug repurposing: Primary screen for NB-EBc1 cells (AID 1347095); also: potency is read from the fitted curve at half-maximal effect
How it was run: as §3

[14] = qHTS of pediatric cancer cell lines to identify multiple opportunities for drug repurposing: Primary screen for SK-N-SH cells (AID 1347098); also: nearly all actives have a fitted effect of over 65% in size; also: potency is read from the fitted curve at half-maximal effect
How it was run: as §4

[15] = qHTS of pediatric cancer cell lines to identify multiple opportunities for drug repurposing: Primary screen for BT-12 cells (AID 1347101); also: nearly all actives have a fitted effect of over 25% in size; also: potency is read from the fitted curve at half-maximal effect
How it was run: as §4

[16] = qHTS of pediatric cancer cell lines to identify multiple opportunities for drug repurposing: Primary screen for Rh18 cells (AID 1347102); also: nearly all actives have a fitted effect of over 65% in size; also: potency is read from the fitted curve at half-maximal effect
How it was run: as §2

[17] = qHTS of pediatric cancer cell lines to identify multiple opportunities for drug repurposing: Primary screen for BT-37 cells (AID 1347094); also: potency is read from the fitted curve at half-maximal effect
How it was run: as §3

[18] = qHTS of pediatric cancer cell lines to identify multiple opportunities for drug repurposing: Primary screen for Saos-2 cells (AID 1347097); also: nearly all actives have a fitted effect of over 40% in size; also: potency is read from the fitted curve at half-maximal effect
How it was run: as §3

SMILES: COc1ccc2c(Oc3ccc(NC(=O)c4c(C)n(CC(C)(C)O)n(-c5ccccc5)c4=O)nc3)ccnc2c1
- Potency [1]: inactive
- Potency [2]: inactive
- Potency [3]: inactive
- Potency [4]: 0.469 µM (active)
- Potency [5]: inactive
- Potency [6]: 29.6 µM (active)
- Potency [7]: inactive
- Potency [8]: inactive
- Potency [9]: inactive
- Potency [10]: 5.44 µM (active)
- Potency [11]: inactive
- Potency [12]: inactive

SMILES: COC(=O)[C@@H]1[C@H]2C[C@H]3c4[nH]c5ccccc5c4CCN3C[C@@H]2CC[C@@H]1O
- Potency [1]: inactive
- Potency [2]: inactive
- Potency [3]: inactive
- Potency [4]: inactive
- Potency [5]: inactive
- Potency [6]: inactive
- Potency [13]: inactive
- Potency [7]: inactive
- Potency [14]: inactive
- Potency [8]: inactive
- Potency [9]: inactive
- Potency [15]: inactive
- Potency [16]: inactive
- Potency [10]: inactive
- Potency [11]: inactive
- Potency [12]: inactive

SMILES: C[C@]12CC[C@@H]3c4ccc(O)cc4C[C@@H](CCCCCCCCCS(=O)CCCC(F)(F)C(F)(F)F)[C@H]3[C@H]1CC[C@H]2O (some centres not stated)
- Potency [1]: inactive
- Potency [2]: inactive
- Potency [3]: inactive
- Potency [4]: inactive
- Potency [5]: inactive
- Potency [13]: inactive
- Potency [7]: inactive
- Potency [14]: inactive
- Potency [8]: inactive
- Potency [12]: inactive

SMILES: NC(=O)NN=Cc1ccc([N+](=O)[O-])o1
- Potency [1]: inactive
- Potency [2]: inactive
- Potency [3]: inactive
- Potency [4]: inactive
- Potency [6]: inactive
- Potency [17]: inactive
- Potency [13]: inactive
- Potency [7]: inactive
- Potency [18]: inactive
- Potency [14]: inactive
- Potency [16]: inactive
- Potency [10]: inactive
- Potency [11]: inactive
- Potency [12]: inactive

SMILES: CC#CCn1c(N2CCC[C@@H](N)C2)nc2c1c(=O)n(Cc1nc(C)c3ccccc3n1)c(=O)n2C
- Potency [1]: inactive
- Potency [2]: inactive
- Potency [3]: inactive
- Potency [4]: inactive
- Potency [5]: 23.5 µM (active)
- Potency [17]: inactive
- Potency [13]: inactive
- Potency [7]: inactive
- Potency [9]: inactive
- Potency [15]: inactive
- Potency [16]: inactive
- Potency [10]: inactive
- Potency [12]: inactive

SMILES: CC1(C)CCC[C@@]2(C)[C@@H]1CC[C@@]1(C)OC(=O)C[C@H]21
- Potency [1]: inactive
- Potency [2]: inactive
- Potency [3]: inactive
- Potency [6]: 8.33 µM (active)
- Potency [17]: inactive
- Potency [13]: inactive
- Potency [7]: inactive
- Potency [14]: inactive
- Potency [8]: inactive
- Potency [9]: inactive
- Potency [15]: inactive
- Potency [16]: inactive
- Potency [11]: inactive
- Potency [12]: inactive

SMILES: O=C(O)C(O)Cc1ccc(O)c(O)c1 (configuration not stated)
- Potency [1]: inactive
- Potency [2]: inactive
- Potency [3]: inactive
- Potency [17]: inactive
- Potency [7]: inactive
- Potency [14]: inactive
- Potency [15]: inactive
- Potency [16]: inactive
- Potency [10]: inactive
- Potency [11]: inactive
- Potency [12]: inactive

SMILES: O=C(Nc1c(Cl)cncc1Cl)c1ccc(OC(F)F)c(OCC2CC2)c1
- Potency [1]: inactive
- Potency [2]: inactive
- Potency [3]: inactive
- Potency [5]: inactive
- Potency [17]: inactive
- Potency [13]: inactive
- Potency [7]: inactive
- Potency [15]: inactive
- Potency [16]: inactive
- Potency [10]: inactive
- Potency [11]: inactive
- Potency [12]: inactive

SMILES: O=c1cc(-c2ccccc2)oc2cc(O)cc(O)c12
- Potency [1]: inactive
- Potency [2]: inactive
- Potency [3]: inactive
- Potency [5]: inactive
- Potency [6]: inactive
- Potency [13]: inactive
- Potency [7]: inactive
- Potency [18]: inactive
- Potency [8]: inactive
- Potency [15]: inactive
- Potency [16]: inactive
- Potency [10]: inactive
- Potency [11]: inactive
- Potency [12]: inactive

SMILES: O=C(O)CCC1CCC(c2cc(F)ccc2F)(S(=O)(=O)c2ccc(Cl)cc2)CC1 (configuration not stated)
- Potency [1]: inactive
- Potency [2]: inactive
- Potency [3]: 11.8 µM (active)
- Potency [5]: 1.48 µM (active)
- Potency [6]: 0.0662 µM (active)
- Potency [13]: inactive
- Potency [14]: inactive
- Potency [8]: 2.35 µM (active)
- Potency [9]: 2.35 µM (active)
- Potency [11]: 14.8 µM (active)
- Potency [12]: 9.35 µM (active)

SMILES: Oc1ccc(C2=Cc3ccc(O)cc3OC2)cc1
- Potency [1]: 10.5 µM (active)
- Potency [2]: 7.39 µM (active)
- Potency [4]: 5.26 µM (active)
- Potency [5]: 2.35 µM (active)
- Potency [6]: 1.66 µM (active)
- Potency [17]: 12.2 µM (active)
- Potency [13]: 1.66 µM (active)
- Potency [7]: inactive
- Potency [18]: 11.8 µM (active)
- Potency [8]: 9.35 µM (active)
- Potency [9]: 2.35 µM (active)
- Potency [15]: 4.85 µM (active)
- Potency [11]: 5.26 µM (active)

SMILES: Cc1[nH]c(C=C2C(=O)Nc3ccc(S(=O)(=O)Cc4c(Cl)cccc4Cl)cc32)c(C)c1C(=O)N1CCC[C@H]1CN1CCCC1
- Potency [1]: inactive
- Potency [2]: inactive
- Potency [3]: inactive
- Potency [5]: 23.5 µM (active)
- Potency [6]: 18.7 µM (active)
- Potency [17]: 27.3 µM (active)
- Potency [13]: inactive
- Potency [18]: 18.7 µM (active)
- Potency [9]: 14.8 µM (active)
- Potency [10]: 30.6 µM (active)
- Potency [11]: 18.7 µM (active)
- Potency [12]: 23.5 µM (active)

SMILES: CCN(CC)CCOc1ccc(C(=C(Cl)c2ccccc2)c2ccccc2)cc1
- Potency [1]: inactive
- Potency [2]: inactive
- Potency [3]: inactive
- Potency [5]: 29.6 µM (active)
- Potency [6]: 14.8 µM (active)
- Potency [17]: inactive
- Potency [13]: inactive
- Potency [7]: inactive
- Potency [16]: inactive
- Potency [12]: inactive

SMILES: CC(=O)Nc1ccc([C@H](C)C(=O)Nc2ncc(C(C)C)s2)cc1
- Potency [1]: 3.72 µM (active)
- Potency [2]: 16.5 µM (active)
- Potency [3]: 1.48 µM (active)
- Potency [5]: 0.743 µM (active)
- Potency [6]: 0.332 µM (active)
- Potency [17]: 4.32 µM (active)
- Potency [13]: 2.35 µM (active)
- Potency [18]: 4.18 µM (active)
- Potency [14]: 4.82 µM (active)
- Potency [8]: 1.18 µM (active)
- Potency [15]: 1.22 µM (active)
- Potency [16]: 7.43 µM (active)
- Potency [10]: 3.85 µM (active)
- Potency [11]: 4.18 µM (active)
- Potency [12]: 1.87 µM (active)
